Shown is part of a subset that was picked to be rich in hits.
p53ts 39C tox = cytotoxicity in p53ts cells at nonpermissive temperature | H1299-p53A138V viability at 39C, ATP luminescence, 24 h | Potency, µM (titrated, usually from 46.1 µM), for inactives: top-dose activity change, negative = cell killing, most hits filed as cytotoxic | actives 1.5% (n = 130,000); note: potency is the fitted concentration of half-maximal effect; % is set by controls: 0 for no effect and ±100 for the full control effect; nearly all actives have a fitted effect of over 55% in size
p53ts 32C kill = kills p53ts cells at the permissive temperature; AID 924; actives 0.93% (n = 130,000); Potency, µM (highest dose often 46.1 µM), inactives show top-dose activity change, negative = cytotoxicity, usual class: cytotoxic; H1299-p53A138V at 32C, ATP luminescence viability, 24 h;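 note: potency is the fitted concentration of half-maximal effect; 0% = DMSO and -100% = full killing by reference compound; nearly all actives have a fitted effect of over 55% in size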
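Viability by ATPlite luminescence after 24 h compound treatment (up to 46 uM) at the permissive 32C. Cells are H1299 carrying p53 A138V. Scale runs from DMSO basal to 100 uM tamoxifen as full kill; AC50 from Hill fits.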
Luciferase inh = inhibitors of firefly luciferase; P08659; purified firefly luciferase, luminescence, 8 min; Potency, µM (doses to about 57.1 µM), inactives show at the top dose activity change, negative = inhibition, hits mostly inhibitors; actives 2.2% (n = 72,000); AID 411; note: potency is the fitted concentration of half-maximal effect; % is set by controls: 0 for no effect and ±100 for the full control effect; nearly all actives have a fitted effect of over 40% in size
Target sequence (P08659 whole entry, looked up): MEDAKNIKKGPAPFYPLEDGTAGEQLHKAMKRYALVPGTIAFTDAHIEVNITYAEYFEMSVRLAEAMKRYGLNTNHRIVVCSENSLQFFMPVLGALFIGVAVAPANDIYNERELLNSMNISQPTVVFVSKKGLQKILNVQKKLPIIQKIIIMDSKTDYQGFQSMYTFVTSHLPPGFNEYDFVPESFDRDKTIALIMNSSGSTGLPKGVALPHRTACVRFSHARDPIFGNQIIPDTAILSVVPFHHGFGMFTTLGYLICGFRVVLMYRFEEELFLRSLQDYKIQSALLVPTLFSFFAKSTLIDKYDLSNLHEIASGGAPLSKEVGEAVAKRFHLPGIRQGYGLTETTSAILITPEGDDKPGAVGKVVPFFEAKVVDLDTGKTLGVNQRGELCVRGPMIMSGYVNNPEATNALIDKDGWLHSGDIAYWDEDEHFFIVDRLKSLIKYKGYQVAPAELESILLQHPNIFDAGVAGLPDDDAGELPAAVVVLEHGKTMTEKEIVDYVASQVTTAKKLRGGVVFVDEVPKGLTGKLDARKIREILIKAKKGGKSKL
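Luminescence read-out after 8 min at room temperature; enzyme reaction used luciferin plus 10 uM ATP (linear range) in imidazole buffer pH 7.2 with KCl, MgCl2, Tween 20 and BSA. Each sample was run as a titration.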
Imprint erasure = induces erasure of genomic imprints in mouse ES cells | AID 1948 | Potency, µM (titrated, usually from 60.7 µM), inactives show at the top dose activity change, positive = activation, usual class: activators | mouse ES Peg3-LacZ reporter, beta-gal luminescence, 40 h | actives 0.02% (n = 110,000); note: potency is the fitted concentration of half-maximal effect
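Imprint erasure is scored as LacZ activity from the silenced maternal Peg3 allele in feeder-free female ES cells cultured 40 h with LIF. Luminescence is normalized to in-plate negative controls and fitted to the Hill equation.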
IMPase inh = IMPase inhibition in cells; CHO-M1 cells, IP1 accumulation, HTRF TR-FRET ratio; inhibition (IP1 accumulation), % at 46.1 µM; 120,000 tested, under 10 active; AID 901; active = well fitted curve in the direction sought with a large enough effect in the signal ratio, not every such curve was filed as active; inconclusive = small, poorly fitted or top-dose-only effect, or a change in a side signal; inactive = no such curve, though single readings can be large or run the other way; the % refers to the signal ratio;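 note: cells stimulated with carbachol in lithium chloride buffer; plate controls were DMSO basal wells for no effect and reference inhibitor wells for full effect; higher means more IMPase inhibition seen as more IP1 and lower FRET ratio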
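CHO-M1 cells (CHO stably expressing M1 receptor), compound up to 46 uM final, stimulated with carbachol (50 uM as added) in buffer with 50mM LiCl, pH 7.4, 30 min at 37C. Cytosolic IP1 read by TR-FRET; AC50 from Hill fits.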
IkB sig inh = inhibitors of IkB signaling in ABC-DLBCL cells. ABC-DLBCL IkBa-CBG/CBR dual luciferase ratio, 4 h; response scale: scaled: untreated 0%, proteasome inhibitor 100%. actives 0.04% (n = 110,000). AID 445. Potency, µM (titrated, usually from 57.1 µM), inactives show at the highest dose IkBa stabilization activation; active = well fitted curve in the direction sought with a large enough effect in the signal ratio, not every such curve was filed as active; inconclusive = small, poorly fitted or top-dose-only effect, or a change in a side signal; the % refers to the signal ratio;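 note: potency is the fitted concentration of half-maximal effect; the direction sought is a rising ratio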
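Luminescence ratio of IκBα-fused green versus native red beetle luciferase in OCI-Ly3 cells, 4 h post-doxycycline with compound; red signal alone, scaled from basal (0%) to zero light (-100%), flagged nonspecific or cytotoxic effects.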
The depositor's hits bear a star; ? = inconclusive; nt = not tested or not shown; ! = a repeat was not active; [ ] = remark or other dose. Unless noted, calls come from the whole dose curve; as a rule, active = well fitted curve in the direction sought with a large enough effect; inconclusive = small, poorly fitted or top-dose-only effect, or another doubt; inactive = no such curve, though single readings can be large; an effect the other way counts as inactive or inconclusive.

SMILES	p53ts 39C tox	p53ts 32C kill	Luciferase inh	Imprint erasure	IMPase inh	IkB sig inh
Cc1ccc(C)c(N2CCN(CCCNC(=O)c3cnn(-c4ccccc4Cl)c3C3CCN(C(=O)OC(C)(C)C)CC3)CC2)c1	16µM*	2%	nt	-8%[10.9 µM]	nt	?
COc1ccc(-c2noc(-c3ccco3)n2)cc1OC	-9%	?	13µM*	-61%	-2	1%
Cc1cccc(N2CCN(C(=O)c3c(C)oc4nc(C)nc(N5CCCC5)c34)CC2C)c1 (stereo unspecified)	3%	8%	nt	24%[10.9 µM]	nt	?
O=C(NCCCN1CCOCC1)c1ccc(Cc2nc3ccccc3[nH]2)cc1	0%	3%	nt	nt	nt	nt
Cc1ccc(C)c(N2CCN(CCCNC(=O)c3ccc4nc(N5CCC(C)CC5)sc4c3)CC2)c1	13µM*	-6%	nt	-19%[10.9 µM]	nt	?
Cc1ccc(-n2ncc3c(N4CCN(Cc5ccccc5)CC4)ncnc32)cc1C	32µM*	20µM*	nt	-13%[10.9 µM]	nt	?
CC1(C)S[C@@H]2[C@H](NC(=O)C(N)c3ccccc3)C(=O)N2[C@H]1C(=O)O (stereo partly specified)	nt	nt	3%[25.5 µM]	18%[16.8 µM]	nt	2%[25.6 µM]
O=C(Nc1ccc2c(c1)OCO2)c1cccc(Cl)c1	?	?	13µM*	-84%	-14	?
COc1ccc(Nc2nc(-c3cccc(Cl)c3)c3c(n2)-c2ccccc2OC3)cc1	-3%	8%	nt	-15%[10.9 µM]	nt	-1%
Cc1[nH]n2c(=O)cc(C(C)C)nc2c1-c1ccccc1	13µM*	-29%	1%	4%	7	-4%
Cc1occc1C(=O)Nc1cccc(C(=O)O)c1	nt	nt	nt	nt	-2	nt
CC(C)(C)OC(=O)N1CCC(c2c(C(=O)N3CCN(c4ccccc4F)CC3)cnn2C(C)(C)C)CC1	?	7%	nt	6%[10.9 µM]	nt	?
O=C(Nc1ccc(-c2cn3ccsc3n2)cc1)C1CCCC1	2.5µM*	5µM*	2.5µM*	-45%	2	0%
Cc1ccc(-c2nc(-c3ccccn3)no2)cc1Cl	2.5µM*	2µM*	0.4µM*	-93%	0	?
O=C1C(C=NCc2cccnc2)=C(O)c2ccccc21	-21%	?	10µM*	-32%	7	4%
Cc1cccc(-n2ncc3c(NC(C)C)ncnc32)c1	16µM*	13µM*	13µM*	-34%	3	?
O=C(Nc1ccccc1)c1ccc(Cc2nc3ccccc3[nH]2)cc1	-6%	-5%	nt	nt	nt	nt
COCCn1c(C)cc(C(=O)CSc2ccc(NC(C)=O)cc2)c1C	13µM*	?	-3%	-35%	1	1%
CCCNC(=O)c1cc(-c2ccc(O)cc2)on1	?	?	-20%	0%	nt	?
Cc1cc(C)c2nc3c(c([C@H](O)C4CCCCN4)c2c1)CC/C3=C/c1ccc(Cl)cc1 (stereo partly specified)	nt	nt	nt	-15%[10.9 µM]	nt	nt
COCCNC(=O)c1ccc(Cc2nc3ccccc3[nH]2)cc1	-3%	-2%	nt	nt	nt	nt
Nc1ccccc1C(=O)Nc1cccc(C(=O)O)c1	-18%	-25%	25µM*	-91%	7	?
CC(=O)Nc1ccc(C(=O)Nc2ccc3c(c2)OCO3)cc1	-10%	-5%	-15%	-17%	2	0%
Cc1cccc(-n2ncc3c(N4CCC(C)CC4)ncnc32)c1	nt	nt	nt	nt	12	nt

Source: PubChem BioAssay
